# Assay results from the supplement of paper PMC6555819.
# Key:
# Assay in all cases: PBM binding z-score (relative to random genomic background probes); higher = stronger binding; sequences stand for … in GC…GCGATTGACAGCGTAGAATGAAGG
# [1] = tested on: PPARg:RXRa DBDmut IVT, anti-RXR (DBD mutation: RXRa K156A/R161A, NR concentration 270 nM, RXRa partner concentration 90 nM)
# Procedure, shortened: (§1)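 For binding z-scores, the reference was random background probes on custom Agilent 4×180K protein-binding microarrays. These arrays were incubated 1 h with ligand-free nuclear receptor dimers in PBS pH 7.4, 2% milk, 0.02% Triton X-100, 1 mM DTT, 0.2 mg/mL BSA and 0.4 mg/ml salmon testes DNA. Fluorescence was scanned after antibody detection of each partner (one per run) and regression-normalized.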
# [2] = tested on: PPARg:RXRa IVT, anti-PPARg (NR concentration 270 nM, RXRa partner concentration 90 nM)
# Procedure, shortened: as §1
# [3] = tested on: PPARg DBDmut:RXRa IVT, anti-PPARg (DBD mutation: PPARg1 K132A/R137A, NR concentration 270 nM, RXRa partner concentration 90 nM)
# Procedure, shortened: as §1
# [4] = tested on: PPARg DBDmut IVT, anti-PPARg (DBD mutation: PPARg1 K132A/R137A, NR concentration 270 nM)
# Procedure, shortened: as §1
# [5] = tested on: PPARg homodimer (NR concentration 180 nM)
# Procedure, shortened: as §1
# [6] = tested on: PXR:RXRa (NR concentration 270 nM, RXRa partner concentration 90 nM)
# Procedure, shortened: as §1
# [7] = tested on: PXR homodimer (NR concentration 270 nM)
# Procedure, shortened: as §1
# [8] = tested on: RARa:RXR (NR concentration 270 nM, RXRa partner concentration 90 nM)
# Procedure, shortened: as §1
# [9] = tested on: RARa homodimer (NR concentration 270 nM)
# Procedure, shortened: as §1
# [10] = tested on: RARb:RXRa (NR concentration 270 nM, RXRa partner concentration 90 nM)
# Procedure, shortened: as §1
Sequence,PBM binding z-score [1],PBM binding z-score [2],PBM binding z-score [3],PBM binding z-score [4],PBM binding z-score [5],PBM binding z-score [6],PBM binding z-score [7],PBM binding z-score [8],PBM binding z-score [9],PBM binding z-score [10]
TCTTGTAGATCAGCAGGTTACGAAAGCTGGCCAA,1.6,0.645,-0.743,-0.301,-0.303,-0.0656,-0.456,0.298,-0.436,0.143
ACTATCAGGCCAAGTTTGGGTCACTCAAACAAAG,0.297,1.51,1.26,0.453,1,0.896,0.251,1.83,-0.177,2.12
TGAGTGAGGTTATAAGATCAGGGAACGTTGCAAA,-0.596,0.754,0.555,-0.0846,0.652,0.754,0.0305,1.06,0.466,1.25
GCTCTTAGTTGAAAGGGCAACCGAATGATTCTCG,0.37,0.474,0.11,-0.335,0.85,0.654,-0.0314,1.47,-0.318,2.08
GCGACTGGGGCAAAGCAGGTTACCATTAGGTTGG,4.83,3.63,-0.282,-0.886,0.27,0.143,-0.296,0.139,-0.535,0.975
CTACCAAGGTGAACAAGGTCGTTGGTTACTATTC,1.96,2.45,0.303,-0.188,0.751,2.75,2.32,2.28,0.473,2.14
ATCGAAAGGTTGAGGTGAGTATAGAGAAAGGGAA,-0.0233,1.04,1.15,1.07,0.793,0.751,0.241,1.37,0.673,1.79
GCTGCTAGGTCATCTGATGGTCAGCTAAAGCTCG,3.87,3.44,-0.368,-0.142,0.777,1.71,-0.679,2.64,-0.43,4.07
TGTCAAAGTTCCAAGGTAACGTAAGTATCCACAC,-0.29,1.18,0.991,0.288,0.137,0.082,0.35,0.56,0.373,0.659
TCTGCTAGGTCCGTTGGTCAGCTAACGAGCTGCC,0.439,-0.053,-0.86,0.217,-1.34,-0.511,-1.26,-0.446,-1.4,-0.0528
GCTAGTTGGTCAGTAAAAGGTCACACTCCGGTCG,1.66,2.87,-0.175,0.207,3.12,4.77,0.877,5.45,1.9,4.3
CCTACTGGGCCATTCAAAGGTCATTGATCATATG,4.67,4.81,-0.127,-0.542,2.61,5,2.28,5.19,0.686,3.72
CCTATTAGTTGACCATAAGGCCAACCGAAGCTCG,0.55,0.487,0.478,0.312,1.95,0.947,1.1,0.845,1.87,1.34
GCTTGGAGGACAAGGTCAGAGCTTTGTCCGTAGA,1.24,1.71,-1.32,-1.05,0.764,1.76,-0.385,2.05,-0.509,3.48
CCTTACGGGTCACCAGGTTATAGCACGACGAGCG,3.46,5.18,0.0764,-0.404,2.34,3.72,-0.0319,4.62,1.27,4.27
CCTGCTAGGTCATGGTCAGCTAGTCTACAGTATG,4.65,3.97,0.24,-0.536,1.4,1.51,-0.479,2.41,-0.496,4.15
CCTAGCAGTCCAGGGTCACTCAAGCATTTCGCTT,-0.136,0.647,-1.3,-1.13,1.01,2.58,2.51e-05,3.02,-0.3,2.33
CAAACTTGGTCAAAGGTCAAAGTCGAGCCAACCA,3.33,6.48,1.57,0.873,4.08,6.01,1.58,7.69,1.5,5.11
TCTTGTAGAACAAAGGTTAAGAAAGCCGAAGCCT,2.26,3.87,0.00137,0.832,0.868,1.31,-0.451,2.33,0.221,1.81
TCTTGTAGAACAACAGGAGGTTAAGAAAGATCGA,2.21,0.963,0.603,0.55,0.00875,0.716,0.0491,0.961,0.174,0.469
ATCTCTAGGTACAAGTTCAGTGAATCCCGAGGAT,0.163,1.47,0.611,0.766,0.56,1.92,1.54,0.393,0.103,1.66
TCTTGGAGGACACGAAAGGTCAGAGCTCGACATC,2.26,2.63,0.421,0.521,2.91,4.16,0.329,4.3,0.376,4.39
CCTATTAGTTGACCATAAGGGCAACCCAAGCTCG,0.483,0.597,0.502,0.375,1.63,1.12,1.26,1.22,1.66,1.53
